Structures are written as SMILES. This is part of a sample that, as a whole, favours compounds with a hit. Of some 83,000 tested, about 20% had one in any assay.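 Plates (96-well) were seeded with cells, treated with compound at one concentration, and incubated for 48 hours before percent growth was determined.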 A number with no mark means an inactive call. The source made the active and inactive calls. How the source made its calls: active means growth percent below 10; inactive means the rest.

This experiment has as its system OVCAR-8 ovarian. Kind of experiment: NCI-60 one-dose screen, 48 h (100 = growth as untreated, 0 = no growth, -100 = all killed). Particulars: 10 µM.
In the case of `CN1CCN(c2ccc(Nc3nc(N4CCN(S(=O)(=O)c5ccc(F)cc5)CC4)c4sccc4n3)cc2)CC1`, the growth was -85% (active). With `CCCCCc1ccc(S(=O)(=O)Nc2cc(-c3csc(N(C)C(C)=O)n3)ccc2N2CCN(C)CC2)cc1` the figure was 36%. In the case of `CN1CCN(c2ccc(Nc3nc(NCCCNC(=O)C4CCCCC4)c4sccc4n3)cc2)CC1` it was 57.5%; in that of `N[C@@H](CSSC[C@H](N)C(=O)Nc1ccc(OCC2CCCC2)cc1)C(=O)Nc1ccc(OCC2CCCC2)cc1`, -59.8% (active). With `COc1ccc2nc(Cl)c(-c3cc(-c4ccccc4)nc(=O)[nH]3)cc2c1` the figure was 11.3%. Turning to `O=C(Nc1ccc(OCc2ccccc2)cc1)Nc1ccc(Cl)c(C(F)(F)F)c1`, the growth was 2.36% (active).

As to `COc1ccc2[nH]c(O)c(N=NC(=O)COc3ccc(NC(=O)Nc4ccc(Cl)cc4)cc3)c2c1`, the growth was -28.6% (active). Take `Cc1cc2c(c(O)c1Br)-c1ncoc1C(=O)[C@]1(C)CC[C@H](C(C)C)[C@H]21`: the growth is 32.6%. In the case of `CCN1CCN(c2ccc(NC(=O)Nc3ccc4c(c3F)CCN4c3ccnc(C(=O)NC)c3)cc2C(F)(F)F)CC1` it was -75.4% (active); in that of `O=C1Nc2ccc(F)cc2/C1=C/c1cccc(OCc2ccccc2)c1`, 24.6%. With `Cc1ccc(NC(=O)c2ccc(-n3c(=O)[nH]c4ccccc4c3=O)cc2)cc1` the figure was 52.9%; with `O=C(Nc1ccncc1)c1ccc(-n2c(=O)[nH]c3ccccc3c2=O)cc1`, 96%; with `Cc1ccc(-c2cc(-c3cc4ccccc4nc3Cl)[nH]c(=S)n2)cc1`, 68.2%. In the case of `O=C(c1ccc(Cl)cc1)C1[C@H](c2ccc(Br)cc2)[C@@H](c2ccccc2)NC12C(=O)Nc1ccc(Cl)cc12` (some centres not stated) it was -55% (active). Take `O=C(O)CCCCCCCCCCN1C(=O)/C(=C/c2cnc(-c3ccc(Cl)cc3)s2)SC1=S`: the growth was -2.09% (active). In the case of `CN1CCN(c2ccc(Nc3nc(N4CCN(S(=O)(=O)c5ccc(Cl)cc5)CC4)c4sccc4n3)cc2)CC1` it was -82.9% (active); in that of `CN1CCN(c2ccc(C(=O)/C=C/c3cc(Br)ccc3F)cc2)CC1`, 64.2%.

For the compound `O=c1nc(-c2ccccc2)cc(-c2cc3ccccc3nc2Cl)[nH]1`, the growth was -68.1% (active). In the case of `CC1=C2C(=C[C@@](C)(CO)[C@@H]2O)/C(=N\N)[C@](C)(O)C12CC2` it was 1.18% (active); in that of `O=C(c1ccc(O)cc1)C1[C@H](c2ccc(Br)cc2)[C@@H](c2ccccc2)NC12C(=O)Nc1ccc(Br)cc12` (some centres not stated), 12%; in that of `COc1ccc(C=CC(=O)c2ccc(-n3c(C)nc4c(cnn4-c4ccccc4)c3=O)cc2)cc1`, 83.4%. For `O=C(c1ccc(O)cc1)C1[C@H](c2ccccc2Br)[C@@H](c2ccccc2)NC12C(=O)Nc1ccc(Cl)cc12` (some centres not stated), the growth was 4.97% (active). In the case of `O=C(c1ccccc1)n1ccc(-c2cc3cc(Br)ccc3oc2=O)n1` it was 22.5%; in that of `C#Cc1ccc(S(=O)(=O)Nc2cccc(-c3csc(NC(C)=O)n3)c2)cc1`, 85.5%; in that of `O=C(N/N=C/c1ccc(-c2cccc([N+](=O)[O-])c2)o1)c1[nH]c2ccc(Br)cc2c1-c1ccccc1`, -19.9% (active). In the case of `O=C(Nc1nc2ccc([N+](=O)[O-])cc2s1)Nc1cc(Cl)ccc1I` it was -13.6% (active); in that of `C=C(c1ccc(OC)c(N)c1)c1cc(C)nc2ccccc12`, 8.32% (active). As to `CNC(=O)c1cccc(N2CCc3c2ccc(NC(=O)Nc2ccc(N4CCN(C)CC4)c(C(F)(F)F)c2)c3F)c1`, the growth is -83.4% (active). In the case of `COc1ccc([C@H]2C(C(=O)c3ccc(Cl)cc3)C3(N[C@@H]2c2ccccc2)C(=O)Nc2ccc(Br)cc23)cc1` (some centres not stated) it was 14.9%; in that of `CN1CCN(Cc2ccc(C(=O)Nc3cccc(Nc4ccc5cc(O)ccc5n4)c3)cc2C(F)(F)F)CC1`, 4.28% (active). With `Brc1ccc(/C=N/Nc2ncnc3sc4c(c23)CCN(Cc2ccccc2)C4)cc1` the figure was 3.8% (active); with `COc1ccc(C(C)=C(c2ccc(OCCCN(C)C)cc2)c2ccc(OCCCN(C)C)cc2)cc1`, -92.6% (active). With `C=C(C)[C@@H]1CC[C@]2(C(=O)OC)CC[C@]3(C)[C@H](CC[C@@H]4[C@@]5(C)CC[C@H](N)C(C)(C)[C@@H]5CC[C@]43C)[C@@H]12` the figure was -77.4% (active).

For the compound `CS(=O)(=O)Nc1ccc(-c2ccc3c(c2)ncn3-c2ccc(NC(=O)Nc3ccc(Br)cc3)cc2)cc1`, the growth is 17.1%. Take `CCCS(=O)(=O)c1oc(-c2ccc(F)cc2)nc1S(=O)(=O)c1ccc(F)cc1`: the growth was -69.3% (active). Turning to `CC(C)CCSc1nc(NC2CC2)c(C#N)c(-c2ccc(C(C)C)cc2)n1`, the growth is 110%. In the case of `Cc1ccc(-c2nc3ccc(C(=O)N=Nc4c(O)[nH]c5ccc([N+](=O)[O-])cc45)cc3[nH]2)cc1` it was 75.3%.

These data come from PubChem BioAssay (NCI).
